Shown are actives, neighbours in structure and some others; about 3.3% of the full set was active somewhere.
GRIN3A LBD mod: modulators (binders) of human NR3A ligand-binding domain | Tm shift relative to glycine control, % at 25 µM | 340,000 compounds, 2.5% hits | NR3A LBD differential scanning fluorimetry, Tm shift; 0% = protein alone, 100% = glycine-bound protein | AID 1259313;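 active means melting temperature shift of at least 10% of the positive control shift, at one fixed dose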
SUMO HTRF inh: inhibitors of human SUMOylation (UBC9). P63279. HTRF SUMOylation assay, SAE1/SAE2 + UBC9, in vitro. inhibition, % at 35 µM. 290,000 compounds, 0.36% hits. AID 2006; in the data active means inhibition above about 50%, passing the limit was not always enough
sPLA2-III inh: Blocks human group III sPLA2 activity; Q9NZ20; QFRET BODIPY PC-A2 liposome hydrolysis, fluorescence; inhibition, % at 12.2 µM; 370,000 compounds, 0.56% hits; AID 743126;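 active means inhibition above mean plus 3 SD of compounds lying within the high and low control bounds, cut at about 19% in these data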;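 further: 0% = median of test compound wells and 100% = no enzyme DMSO wells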
Target sequence (Q9NZ20 whole entry, looked up): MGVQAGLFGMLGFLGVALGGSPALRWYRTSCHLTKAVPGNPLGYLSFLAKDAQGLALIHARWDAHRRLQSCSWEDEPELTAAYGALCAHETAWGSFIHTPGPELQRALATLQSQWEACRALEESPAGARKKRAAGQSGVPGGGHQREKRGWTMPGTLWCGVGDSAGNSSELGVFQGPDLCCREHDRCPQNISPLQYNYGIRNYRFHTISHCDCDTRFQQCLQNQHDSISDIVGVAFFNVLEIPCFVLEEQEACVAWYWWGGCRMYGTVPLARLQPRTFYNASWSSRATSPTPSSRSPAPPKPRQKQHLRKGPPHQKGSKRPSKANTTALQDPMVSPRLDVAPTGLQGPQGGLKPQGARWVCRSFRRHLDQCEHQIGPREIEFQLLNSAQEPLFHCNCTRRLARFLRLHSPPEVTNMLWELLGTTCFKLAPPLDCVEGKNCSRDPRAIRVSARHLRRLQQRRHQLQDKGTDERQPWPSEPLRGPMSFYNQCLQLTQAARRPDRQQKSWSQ
UBC13 inh: blocks human UBC13 polyubiquitin chain formation; AID 485273; 330,000 compounds, 0.47% hits; TR-FRET; P61088; inhibition, % at 20 µM; in the data active means inhibition above about 45%, passing the limit was not always enough
hGIII sPLA2 conf: human GIII-sPLA2 inhibition, confirmation | shares compounds with sPLA2-III inh | recombinant hGIII-sPLA2, BODIPY PC-A2 QFRET fluorescence | inhibition, % at 12.2 µM | 2,000 compounds, 34% hits | AID 743280;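 active means mean inhibition across triplicates above the hit cutoff set in the earlier primary screen, cut at about 19% in these data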;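 further: 0% = enzyme with DMSO and 100% = DMSO wells lacking enzyme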
BODIPY interf: counter-screen for HGIII-sPLA2 inhibitors: 535nm fluorescence interference; BODIPY FL product fluorescence interference, QFRET; shares compounds with sPLA2-III inh; inhibition, % at 12.2 µM; 2,000 compounds, 8.5% hits;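 active means average inhibition above the solvent-only control mean plus 3 SD, cut at about 6% in these data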;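 further: 0% = DMSO with substrate plus product and 100% = DMSO with substrate alone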
BODIPY interf DR: interferes with 535nm fluorescence in dose response counter-screen; BODIPY FL product fluorescence interference, cell-free; shares compounds with sPLA2-III inh; 240 tested, under 10 active; IC50, µM;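 active means IC50 at or below 10 µM; inactive means IC50 above 10 µM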
* marks the source's active call; other numbers are inactive results; / = not tested or not shown; ! = a repeat was not active.

SMILES	GRIN3A LBD mod	SUMO HTRF inh	sPLA2-III inh	UBC13 inh	hGIII sPLA2 conf	BODIPY interf	others
Fc1ccccc1-c1n[nH]c(=S)n1N=Cc1ccc(-c2ccccc2)cc1	/	/	-6	/	/	/
CC(=O)c1ccc(-n2nnnc2SCC(=O)Nc2sc(C)c(C)c2C#N)cc1	0	-2	19*	2	4	-11
Cc1cccc(C)c1NC(=O)c1cccc2c1-c1ccccc1C2=O	-3	2	22*	-1	4	-5
O=C(Nc1ccccn1)c1ccc(Br)s1	2	14	1	-4	/	/
CC1(C)C=C2C(N(CC3CC3)C(=N)N2C(=O)OCc2ccccc2)n2c(=O)n(-c3ccccc3)c(=O)n21 (stereo not given)	/	/	0	/	/	/
COc1ccc(N2CCN(CCCNC(=O)COc3ccc(C)cc3)CC2)cc1	/	/	9	/	/	/
CCC(=O)Nc1ccc(C(=O)NCc2ccccn2)cc1	0	3	20*	0	-1	-2
Clc1cccc(CSc2ncnc3sc4c(c23)CCCC4)c1	/	/	1	/	/	/
Cc1ccc(S(=O)(=O)Nc2ccc(-c3nc4cc(NS(=O)(=O)c5ccc(C)cc5)ccc4o3)cc2)cc1	/	10	/	/	/	/
N=C1/C(=C/c2cccs2)C(=O)N=C2SN=C(SCc3ccccc3)N12	2	13	-13	-17	/	/
Oc1ccc(/C=N/Nc2cc(N3CCOCC3)nc(N3CCOCC3)n2)cc1	-8	/	-10	-28	/	/
CCc1cc2c3c(c1)C(C)CC(C)(C)N3C(=O)C2=O (stereo not given)	-1	0	27*	-17	12	-4
Cc1ccccc1C(=O)N(C)[C@H]1C[C@H]2c3[nH]c4c(-c5ccccc5)cccc4c3CCN2C[C@H]1[C@H](C)O	/	/	7	/	/	/
Cc1ccc(S(=O)(=O)CNC(=S)c2ccc3ccccc3c2)cc1	-1	-14	20*	18	24*	0
CCOC(=O)N1CCN(C(=O)C[C@H]2C[C@@]3(C(=O)OC)C(=C[C@H](C(C)C)O[C@@H]3C3CC3)N(Cc3ccc4c(c3)OCO4)C2=O)CC1	/	/	-2	/	/	/
O=C(NNC(=S)NC(=O)c1ccccc1[N+](=O)[O-])c1ccccc1	1	-2	19*	0	24*	-3
O=[N+]([O-])c1ccccc1/C=N/n1c(-c2ccccc2)n[nH]c1=S	3	-7	20*	-11	29*	1
C/C(=N\N=C\c1cccc(F)c1)c1nnn(-c2nonc2N)c1C	-14	-9	20*	7	-5	-7
Cc1ccc(NNC(=O)c2ccc(Cl)cc2)nn1	-2	22	47*	2	73*	74*
COc1ccc(CN2C(=O)COc3ccccc3C2c2nnnn2C2CCCCC2)cc1 (stereo not given)	/	/	-9	/	/	/
CC(NC(=O)CN1CCOCC1)c1ccc(F)cc1 (stereo not given)	0	10	21*	4	-5	-5
COC(=O)C(NC(C)=O)(Nc1ccc(C)cn1)C(F)(F)F (stereo not given)	-1	-13	20*	-8	4	-6
S=C(NCC1CCCO1)Nc1ccc(Cl)cc1 (stereo not given)	0	-6	0	2	/	/
CCC[C@@H](/C=C/C(=O)OC(C)(C)C)Sc1ccc(OC)cc1	/	/	7	/	/	/
COC(=O)c1cnn(-c2ccc(F)cc2F)c1/C=N/NC(=S)Nc1ccccc1	/	/	22*	/	20*	0
SMILES	GRIN3A LBD mod	SUMO HTRF inh	sPLA2-III inh	UBC13 inh	hGIII sPLA2 conf	BODIPY interf	others
CCNC(=O)C[C@H]1CC[C@H]2[C@@H](COc3ccc(NC(=O)Nc4ccccc4)cc3C(=O)N2C)O1	/	/	-14	/	/	/
CCCCCc1cc(=O)oc2c(C(CCN3CCN(c4ccccc4)CC3)c3ccc4c(c3)OCO4)c(OC)cc(OC)c12 (stereo not given)	0	-9	0	16	/	/
CC(=O)Nc1cccc2ncccc12	-3	6	24*	-1	1	-6
CCOc1cc(CNc2ccc3c(c2)OCCO3)cc(Br)c1OCC	5	-8	23*	8	34*	-4	BODIPY interf DR=>122
NC(=S)N/N=C1\CC(c2ccc3c(c2)OCCO3)Oc2ccc(F)cc21 (stereo not given)	-15	20	21*	-11	10	-2
CC(=O)Nc1ccc(Br)c2ccccc12	0	-6	13	-7	/	/
CCCn1c(NC(=S)Nc2ccccc2)nc2ccccc21	-6	-64	37*	5	48*	6	BODIPY interf DR=>122
CCOC(=O)Cn1c(=O)c2c(nc(N3CCCCC3)n2C)n(C)c1=O	-2	6	20*	1	-3	-6
O=C(N/N=C/c1c(O)ccc2ccccc12)c1ccc(Br)o1	7	13	19*	-17	-2	-2
C=CCCC(=O)N1CCC(C(=O)NC2CCCc3ccccc32)CC1 (stereo not given)	/	/	7	/	/	/
COc1cc(OC)c(C(=O)Nc2ccc3ccccc3c2)cc1OC	0	-6	/	14	/	/
COc1ccc(/C=C(\C#N)c2nc3ccc(C)cc3[nH]2)cc1Oc1ccc(C(F)(F)F)cc1[N+](=O)[O-]	18*	49	20*	-30	-5	-13
CCC(C)N(c1nc(C)nc2c1nnn2Cc1ccccc1)C(C)CC (stereo not given)	/	/	0	/	/	/
CCCC(=O)NC(c1ccc(C(C)C)cc1)c1ccc2cccnc2c1O (stereo not given)	2	-37	20*	-13	18	-12
Cc1cc2ncn(N)c2cc1C	1	8	90*	-11	-1	-7
Cc1cccc(Cn2cc(CN3CC(N4CCN(CCOC(=O)c5cc6ccccc6o5)CC4)CS3(=O)=O)nn2)c1 (stereo not given)	/	/	15	/	/	/
CN1CCN(CC(=O)N2c3ccccc3Sc3ccccc32)CC1	-1	-5	11	1	/	/
CC1(C)Cc2ccccc2-c2nnnn21	1	10	23*	-6	5	-3
Cc1ccc(OCCN2C(=O)C(=O)c3cc(C)ccc32)cc1	-1	4	12	-12	/	/
Cc1ccc(C)c(NC(=S)Nc2ncccc2C)c1	-1	-7	19*	-6	10	-8
CCCCn1c(-c2cccnc2)n[nH]c1=S	0	-1	22*	5	9	-5
Cc1ccc(NC(=O)Cn2cccc2C2=NC(c3ccccc3)CO2)cc1C (stereo not given)	7	-3	21*	-13	-7	-13
CC(SCC(=O)NC12CC3CC(CC(C3)C1)C2)C(=O)O (stereo not given)	-5	-1	24*	-2	-2	-4
Cc1csc(N(C(=O)Cc2ccccc2F)c2ccccc2)n1	-4	-7	20*	8	-3	-12
Cc1cccc(-n2c(C)c(-c3ccccc3)[nH]c2=S)c1	3	-6	29*	-2	33*	0
Cc1cc(NC(=O)COC(=O)COc2ccc(C(=O)c3ccccc3)cc2)no1	4	-4	-4	2	/	/
Cc1cc(C)c2nc(NNC(=O)c3ccc(S(=O)(=O)N4CCCC(C)C4)cc3)sc2c1 (stereo not given)	5	-33	36*	-82	46*	6.5*

Bioassay records: PubChem BioAssay, several laboratories
